53 compounds from PubChem BioAssay AID2006 (Sanford-Burnham Center for Chemical Genomics, 2009) can be followed below.

In all, about 290,000 compounds went through this assay and about 1,000 (0.34%) were called active. No stated cut-off is given here; in the data, active means inhibition above about 50% (passing the limit was not always enough); inconclusive means no clear call, values can overlap the other calls. The full list was thinned out, with actives kept by preference.

For this experiment, the target named is SUMO-conjugating enzyme UBC9 (Homo sapiens) (UniProt P63279). Nature of the experiment: inhibitors of in vitro SUMOylation cascade, primary screen, biochemical, HTRF, uHTS (AID 2006). Particulars: HTRF SUMOylation assay, SAE1/SAE2 + UBC9, in vitro, at 35 µM, stronger effect = higher value. (In general: In TR-FRET formats the signal depends on donor and acceptor labels being close together.)
SUMO-conjugating enzyme UBC9 (Homo sapiens), sequence (P63279 whole entry, looked up): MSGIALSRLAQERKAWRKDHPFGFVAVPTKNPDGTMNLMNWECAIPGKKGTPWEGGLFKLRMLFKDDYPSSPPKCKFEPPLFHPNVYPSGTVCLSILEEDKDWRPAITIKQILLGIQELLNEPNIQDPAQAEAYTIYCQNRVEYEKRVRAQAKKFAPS

For the compound `Cc1ccc(OCc2n[nH]c(=S)n2-c2ccc(C)cc2)cc1`, the inhibition – broadly, the relative decrease from the control value, in per cent – was 3.7% (inactive).

On to `CN1C(=O)/C(=C/c2ccco2)SC1=Nc1cccc(C(=O)O)c1`, for which the inhibition was 52.8% (active). Still for that read-out and setting: in the case of `Cc1ccc(C2Nc3cccc4cccc(c34)N2)cc1` it was 8.5% (inactive); in that of `C/C(=C/c1ccccc1)C(=O)N1CCN(c2ccccc2)CC1`, 16.7% (inactive). On the same count and under the same terms, in the case of `O=C(CN1CCC(NC(=O)C2CC2)CC1)Nc1ccccc1[N+](=O)[O-]` it was 2.3% (inactive). Still for that read-out and setting: in the case of `Brc1ccccc1C1Nc2cccc3cccc(c23)N1` it was 69.7% (active); in that of `CCn1cc(CN2CCN(CC(C)(C)C)C(CCO)C2)c2ccccc21` (centres undefined), 5.7% (inactive); in that of `Cc1ccc(NC(=O)CN2CCc3ccccc3C2)cc1C`, -5.2% (inactive). For `Cc1ccccc1N1CCN(C2CCCN(C(=O)c3cn4c(C)cccc4n3)C2)CC1` (centres undefined), the inhibition was -1.6% (inactive). With `CC(O)c1ccc(OCCN(C)c2ccccn2)cc1` (centres undefined), the inhibition was 20.8% (inactive). As for `CC(C)=CCCC(C)CN1CCC(n2nccc2NC(=O)c2ccccc2)CC1` (centres undefined), the inhibition was 7% (inactive). With `Cc1ccc2nc(-c3ccncc3)cc(C(=O)Nc3ccc(OC(F)F)cc3)c2c1`, the inhibition was 61.9% (active).

On to `CN1CCC(=O)N([C@H](CO)Cc2ccccc2)CC1`, for which the inhibition is 13% (inactive). Same read-out and setting: in the case of `CC(=O)N1c2ccc(S(=O)(=O)N3CCCC(C(=O)Nc4cccc(F)c4)C3)cc2CC1C` (centres undefined) it was 12.3% (inactive); in that of `COC(=O)COc1ccc2c(c1C)O/C(=C\c1ccco1)C2=O`, 16.9% (inactive). Turning to `Cc1cc(/C=C2\SC(=O)N(C)C2=O)c(C)n1-c1cccc(C(=O)O)c1`, the inhibition was 0.8% (inactive).

With `CC1CCN(S(=O)(=O)c2ccc3c(c2)n(C)c(=O)n3C)CC1`, the inhibition was 6.7% (inactive). On the same count and under the same terms, the figure for `CCOC(=O)C1CCN(S(=O)(=O)c2ccc3c(c2)N(C)C(=O)CC(=O)N3C)CC1` is 10.1% (inactive); for `COC(=O)C1=C(C)NC(=O)CC1c1ccccc1OC` (centres undefined) it is 10.4% (inactive); for `CN(C)[C@@H]1C(=O)C(C(N)=O)=C(O)[C@@]2(O)C(=O)C3=C(O)c4c(O)ccc(Cl)c4[C@@H](O)[C@H]3C[C@@H]12` it is 62.8% (active). Same read-out and setting: in the case of `COc1cccc(S(=O)(=O)NCc2ccc(C(=O)NCc3ccccn3)cc2)c1` it was 0.6% (inactive). For the compound `O=S(=O)(c1ccc(Br)c2ccccc12)N1CCOCC1`, the inhibition was 2.6% (inactive). Same read-out and setting: the figure for `Cc1nn(C)c(Cl)c1CN1CCC(n2nccc2NC(=O)C2CCCC2)CC1` is 3.6% (inactive).

For the compound `O=c1c(-c2ccccc2)coc2cc(O)ccc12`, the inhibition is 20.1% (inactive).

Regarding `CCOC(=O)N1CC=C2C(C#N)=C(N)C(C#N)(C#N)[C@H](c3cccs3)[C@H]2C1`, the inhibition was -13.8% (inactive).

With `Cc1ccc(N=C2NC(=O)/C(=C/C=C/c3ccco3)S2)cc1C`, the inhibition was 54.8% (active). The same measure, in the same setting: in the case of `O=C(NCCN1CCCC(O)C1)c1cc(COc2c(F)cccc2F)on1` (centres undefined) it was 1.7% (inactive); in that of `CC(=O)Nc1ccc(S(=O)(=O)Nc2cc(C)cn(Cc3ccc(C)cc3)c2=O)cc1`, 14.3% (inactive); in that of `CC(=O)N1CCC(N(C(=O)Nc2ccc(Cl)cc2)C(C)C)CC1`, 13.1% (inactive). Still for that read-out and setting: the figure for `Cc1ccc(-n2ncc(C(=O)NC3CC3)c2C2CCN(C(=O)OC(C)(C)C)CC2)c(C)c1` is -2.6% (inactive).

With `CC(=O)Nc1ccc(-c2cn3cccnc3n2)cc1`, the inhibition was 55.4% (active). In addition, the inhibition (average of repeat tests) was found to be 53.3%. For the compound `O=C(N/N=C/c1cccc(OCc2ccccc2)c1)c1ccc(Br)o1`, the inhibition was 4.8% (inactive). Same read-out and setting: in the case of `COc1ccc(C(=O)CC(=O)c2ccc(C)cc2)c(O)c1` it was -0.3% (inactive). Still for that read-out and setting: the figure for `CCOc1ccc(OCc2ccc(C(=O)N(C)c3ccccc3)o2)cc1` is 5% (inactive).

For the compound `CC1=C(C(=O)OC2CCCCC2)C(c2cccnc2)n2ncnc2N1` (centres undefined), the inhibition was -7.1% (inactive).

For the compound `Cc1sc2ncn(CC(=O)NCCN(C)C)c(=O)c2c1S(=O)(=O)N1CCC(C)CC1`, the inhibition was -5.2% (inactive). On the same count and under the same terms, the figure for `O=[N+]([O-])c1c(NCCO)cc(Sc2nc3ccccc3s2)c2nonc12` is 90.1% (active). Still for that read-out and setting: the figure for `CCOC(=O)C1=C(c2ccc(OC)cc2)C(=O)c2ccccc2C1=O` is 5.9% (inactive); for `O=C(NCCCn1ccnc1)C1CCCN(S(=O)(=O)c2cc(Cl)ccc2Cl)C1` (centres undefined) it is -5.4% (inactive); for `CCOC(=O)CN(C(=O)COc1nc(C)cc(C)c1C#N)c1ccc(Cl)cc1` it is 16.2% (inactive). The same measure, in the same setting: in the case of `CCOCc1nnc(NC(=O)CCS(=O)(=O)Cc2ccccc2)s1` it was 0.9% (inactive).

Turning to `CCCCNC(=O)N(O)C1N(/N=C/c2ccc(N(C)C)cc2)C(=S)SC1(C)C` (centres undefined), the inhibition is 6.7% (inactive).

Take `O=C(c1cccnc1)N1CCN(S(=O)(=O)c2cccs2)CC1`: the inhibition was -2% (inactive). In the case of `COc1ccc(N(C)C(=O)C2CCN(S(=O)(=O)c3cccc4nsnc34)CC2)cc1`, the inhibition was 11.4% (inactive). On the same count and under the same terms, in the case of `CCc1nnc(NC(=O)/C=C/c2ccc(C)o2)s1` it was 7.9% (inactive); in that of `CN(C)S(=O)(=O)c1cccc(-c2nn(-c3ccccc3)cc2/C=C2\SC(=S)N(CC(=O)O)C2=O)c1`, 37.3% (inactive). Still for that read-out and setting: the figure for `CCC(C)(C)NC(=O)C(c1ccc(OC)cc1)N(C(=O)CCC(=O)Nc1cc(C)on1)c1ccc(OC)cc1OC` (centres undefined) is 6% (inactive).

As to `CCc1nn(CCCC(=O)NC(C)c2ccccc2)c(=O)c2cc3occc3n12` (centres undefined), the inhibition is 10.2% (inactive). As to `O=C(O)CCCn1cc(NC(=O)COc2cccc(Cl)c2)cn1`, the inhibition was 11.5% (inactive). On the same count and under the same terms, in the case of `O=[N+]([O-])C(=c1ccc2c(c1)N1C3=C(CCCC3)CC3CCCCC31N=2)[N+](=O)[O-]` (centres undefined) it was 57.5% (active).

With `O=C1Nc2cc(C(=O)N3CCC(N4CCCCC4)CC3)ccc2S/C1=C\c1ccccc1`, the inhibition was 10.8% (inactive). As for `COc1ccccc1NC(=O)C1CCCN1S(=O)(=O)c1ccc(Cl)cc1` (centres undefined), the inhibition was -4.9% (inactive). Same read-out and setting: in the case of `Cc1cc(C)c(S(=O)(=O)c2ccc(F)cc2C)c(=O)[nH]1` it was 14.5% (inactive).
